Bioassay records (PubChem)
Compounds with a hit are over-represented: about 22% of the library has one in this group of screens.
CYP2C19 inhib: blocks human cytochrome P450 2C19. P33261. CYP2C19 Supersomes, luciferin-H EGE luminescence, 30 min. inhibition, % at 5 µM. actives 21% (n = 96,000);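 active means CYP2C19 inhibition above a set limit at 5 µM in the primary screen, cut at about 50% in these data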
CYP2C9 activ: activators of human CYP2C9; P11712; recombinant CYP2C9, luciferin-H conversion, luminescence; hits give high values; factor 1 = untreated enzyme, 0 = blocked; activation factor at 5 µM; actives 1.4% (n = 96,000);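 active means activation factor of 2 or more for CYP2C9 at a 5 µM dose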
Target sequence (P11712 whole entry, looked up): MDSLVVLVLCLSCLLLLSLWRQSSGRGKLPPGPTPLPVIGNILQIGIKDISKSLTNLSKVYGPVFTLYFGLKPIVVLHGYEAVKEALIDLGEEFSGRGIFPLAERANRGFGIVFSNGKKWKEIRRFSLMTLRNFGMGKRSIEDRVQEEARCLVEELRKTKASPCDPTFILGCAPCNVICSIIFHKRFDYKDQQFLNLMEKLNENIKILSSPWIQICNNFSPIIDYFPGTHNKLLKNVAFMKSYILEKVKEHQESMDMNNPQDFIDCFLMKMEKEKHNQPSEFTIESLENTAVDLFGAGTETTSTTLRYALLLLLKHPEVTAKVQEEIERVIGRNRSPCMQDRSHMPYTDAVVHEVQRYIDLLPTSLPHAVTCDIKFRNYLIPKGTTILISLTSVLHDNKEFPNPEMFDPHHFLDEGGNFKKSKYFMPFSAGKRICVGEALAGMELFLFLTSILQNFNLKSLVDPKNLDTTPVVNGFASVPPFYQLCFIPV
Measles CPE: protection of cells from measles virus; Measles virus-infected cells, CPE protection, absorbance; AID 841; actives 1.5% (n = 140,000); protection (pct of control), % at 4 µM; in the data active means protection mostly above about 24%, no sharp cut-off; inactive means mostly below about 26%
CYP2C19 act: cytochrome P450 2C19 (human) activation | recombinant CYP2C19, luciferin-H EGE luminescence; hits give high values; 0 = fully inhibited enzyme, 1 = untreated enzyme | P33261 | activation factor at 5 µM | 96,000 tested, under 10 active | AID 1025;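 active means activation factor of at least 2 at 5 µM in the primary screen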
CYP2C9 inh: human CYP2C9 inhibition; CYP2C9 Supersomes, luciferin-H conversion, luminescence; inhibition, % at 5 µM; actives 20% (n = 96,000); AID 777;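 active means blocking of liver enzyme CYP2C9 beyond about 50% at 5 µM, limit read from the data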
A number is an active result; – = inactive; · = no result shown.

SMILES | CYP2C19 inhib | CYP2C9 activ | Measles CPE | CYP2C19 act | CYP2C9 inh
COC(=O)c1sccc1-n1cccc1C(=O)N1CCOCC1 | – | – | – | – | –
O=C(NC1CCCCCC1)c1cc(S(=O)(=O)N2CCC3(CC2)OCCO3)ccc1F | · | · | – | · | ·
CCOC(=O)C1CCCN(C(=O)C2c3ccccc3Oc3ccccc32)C1 (stereo not drawn) | 97 | – | – | – | 64
Cc1cc(OCC(=O)Nc2ccncc2)c(C)cc1Br | 100 | – | – | – | 100
O=C(NC1CCS(=O)(=O)C1)C1CCCCN1S(=O)(=O)c1ccc(Cl)cc1 (stereo not drawn) | – | – | – | – | 91
O=C(O)CSC1CC(=O)N(c2cccc(Cl)c2)C1=O (stereo not drawn) | – | – | – | – | –
CC(=O)NCC(=O)OCN1C(=O)c2ccccc2C1=O | · | · | – | · | ·
C=CCOC(=O)COc1ccc2c(C)c(C)c(=O)oc2c1 | 55.4 | – | – | – | –
CCCc1cc(C(=O)NC2CCCCC2)no1 | – | – | – | – | –
CCCCNc1nc2ccccc2[nH]1 | – | – | – | – | –
N#Cc1c(-c2ccccc2Cl)cc(C2CC2)nc1N | 74.1 | – | – | – | –
O=C(CCc1ccc(S(=O)(=O)N2CCOCC2)cc1)Nc1nc(COc2ccccc2)cs1 | – | – | – | – | 85
CCCc1cc(C(=O)NCc2cccs2)no1 | 74.1 | – | – | – | –
Cc1ccc2cc(CN(Cc3ccco3)C(=O)c3cccs3)c(=O)[nH]c2c1 | – | – | – | – | –
Cc1nnc(NC(=O)CSc2nnc(-c3ccoc3C)n2CC(C)C)s1 | – | – | – | – | –
CCN(CC)CCn1nc(C)nc1-c1ccccc1O | 88.3 | – | – | – | –
COC(=O)c1ccc(C(=O)OC)c(-n2c(=O)c3ccccc3c3ccccc3c2=O)c1 | · | · | – | · | ·
CCCCCCCCNC(=O)/C(C#N)=C/c1ccccc1[N+](=O)[O-] | · | · | – | · | ·
O=C(Nc1nccs1)c1ccc(Cl)c(S(=O)(=O)N2CCCCC2)c1 | 65 | – | – | – | 53
COC(=O)Nc1cc(C(F)(F)F)ccc1N1CCN(c2ccccc2)CC1 | – | – | – | – | –
N#CCC1c2ccccc2CCN1C(=O)Nc1cccc(Cl)c1 (stereo not drawn) | – | – | – | – | –
Brc1ccccc1-c1nnc(COc2cccc3cccnc23)o1 | 91 | 2.9 | – | – | –
Fc1ccc(Nc2ccnc(Nc3ccc(F)cc3)n2)cc1 | · | · | – | · | ·
Cc1nc(-c2cccc(NS(=O)(=O)c3cccc4ccccc34)c2)cs1 | 98 | – | – | – | –
CCOC(=O)c1oc2ccc(S(=O)(=O)n3nc(-c4ccccc4)cc3N)cc2c1C | – | – | – | – | 98
SMILES | CYP2C19 inhib | CYP2C9 activ | Measles CPE | CYP2C19 act | CYP2C9 inh
N#Cc1c(NC(=O)CSc2nc(N)cc(=O)[nH]2)sc2c1CCCCCC2 | 58 | – | – | – | –
c1ccc(Sc2ncnc3c2oc2ccccc23)cc1 | – | – | – | – | –
COc1ccccc1CN(Cc1nc2ccccc2c(=O)[nH]1)C(=O)Nc1cccc(C)c1 | 67 | – | – | – | 57
Cc1ccc(N2CC(C(=O)OCC(=O)C(C)(C)C)CC2=O)cc1 (stereo not drawn) | – | – | – | – | –
COc1ccc(S(=O)(=O)NCCc2csc(-c3cccnc3)n2)cc1 | 92.6 | – | – | – | 59.7
COc1ccc(/C=C/C(=O)NC(C)C)cc1Br | – | – | – | – | –
Cc1[nH]c2ccccc2c1/C=N/Nc1nc(Nc2ccccc2)nc(N2CCOCC2)n1 | – | – | – | – | –
Cc1cccc(NC(=O)C2CCN(S(=O)(=O)c3c(C)[nH]c(=O)[nH]c3=O)CC2)c1 | · | · | – | · | ·
CCOc1ccc(NC(=O)N2CCC(n3c(=O)[nH]c4ccccc43)CC2)cc1 | – | – | – | – | 66
CCOC(=O)c1c(NC(NC(C)=O)C(Cl)(Cl)Cl)sc2c1CCCC2 (stereo not drawn) | · | · | – | · | ·
COc1nc(N)c(S(=O)(=O)c2ccc(C)cc2)cc1C#N | 53.0 | – | – | – | 53.1
Cc1ccc(CCNc2ccccc2)c[n+]1[O-] | – | – | – | – | –
COC(=O)c1ccc(COc2cccc3c2CCN(Cc2cccc(C)c2)C3=O)o1 | · | · | – | · | ·
CC1CCCCN1C(=O)Cn1c(=O)n(C2CCCCC2)c(=O)c2ccccc21 (stereo not drawn) | – | – | – | – | –
CCOc1ccc(-n2c(N)c(C(=O)NCc3ccco3)sc2=S)cc1 | – | – | – | – | 57
Cc1ccc(-c2cc(C(=O)N3CCCc4ccccc43)c3ccccc3n2)cc1 | 71.0 | – | – | – | 92.8
COc1ccc(OC)c(N2C(=O)CC(Cc3ccc(Cl)cc3)C2=O)c1 (stereo not drawn) | · | · | – | · | ·
CCOc1ccc(NC(=O)c2ccccc2OC)cc1 | – | 3.3 | – | – | –
CC(C)C1N=C2c3ccccc3N=C(SCc3cc(=O)n4cc(Cl)ccc4n3)N2C1=O (stereo not drawn) | – | – | – | – | 54.6
O=C1OC(NC(=O)c2ccccc2)C(n2cc(CO)nn2)=C1Cl (stereo not drawn) | – | – | – | – | 66.3
Cc1cccc(N(CC(=O)NC2CCCCC2)C(=O)CCC(=O)Nc2ccccn2)c1 | – | – | · | – | –
CCC(C(=O)Nc1nccs1)c1ccccc1 (stereo not drawn) | 69 | – | – | – | –
c1ccc(Oc2cccc(OCCCCN3CCCC3)c2)cc1 | · | · | – | · | ·
CCOc1ccc2[nH]c(=O)c(CN(CCN3CCOCC3)Cc3nnnn3C(C)(C)CC)cc2c1 | – | – | – | – | –
COc1cc(NC(=O)Cc2c(C(=O)O)[nH]c3ccccc23)cc(OC)c1OC | – | – | – | – | –
SMILES | CYP2C19 inhib | CYP2C9 activ | Measles CPE | CYP2C19 act | CYP2C9 inh
Cc1ccc(NCc2cccnc2)c(Br)c1 | · | · | – | · | ·
Cc1cc(C)n(-c2nc(N(C)C)nc(N3CCOCC3)n2)n1 | – | – | – | – | –
COc1ccc(CCNC(=O)C(C)Sc2ccccc2)cc1OC (stereo not drawn) | 56.0 | – | – | – | 63.8
CCCCn1cc(SCC(=O)O)c2ccccc21 | – | – | – | – | –
CC(C)(C)NC(=O)c1ccc2c(c1)C1C3CCC(C3)C1C(c1ccccc1)N2 (stereo not drawn) | · | · | – | · | ·
Cc1ccc(-c2c(C)sc(=NC(=O)c3ccco3)n2C)cc1 | – | – | – | – | 76.6
Cc1cc(OCC(=O)Nc2ccc(F)c(F)c2)nc(C(C)C)n1 | 73 | – | – | – | –
Cc1sc2nc(C3CCCCC3)nc(SCC(=O)N3CC(=O)Nc4ccccc43)c2c1C | – | – | – | – | 86
O=C1C2C3c4ccccc4C(c4ccccc43)C2C(=O)N1/N=C/c1cccc(O)c1 (stereo not drawn) | – | – | – | – | –
Cn1cccc1Cc1nnc(SCC(=O)Nc2ccccc2F)n1-c1ccc(F)cc1 | – | – | – | – | –
Cc1ccc(-n2c(C)cc(-c3csc(N)n3)c2C)cc1 | · | · | 52 | · | ·
CCCC/C(O)=C1\C(=O)CC(C)(C)CC1=Nc1ccccc1OC | 93 | – | – | – | 90
CCOc1cc(OCC)cc(C(=O)Nc2cccnc2)c1 | – | – | – | – | –
O=C(Nc1ccc(F)cc1F)c1cc2ncc(CCCl)cn2n1 | · | · | – | · | ·
Cc1ccc(CN(CC(=O)NCCc2ccccc2)C(=O)CCCC(=O)Nc2cc(C)on2)cc1 | 60 | – | – | – | 62
COc1ccc(-c2n[nH]c(=S)n2CC(C)C)cc1 | 78 | – | – | – | 56
